Measurements reported in the supplement of paper PMC8728848.
The full list was thinned out, with the strongest signals kept by preference.

Columns and labels:
Assay in all cases: glycan array binding signal (z-score within array); higher = stronger binding
Settings in all cases: glycan notation: IUPAC condensed, linker removed
[1] = target: Fuc(a1-2)Gal(b1-3)GalNAc(a1-3)[Fuc(a1-2)]Gal(b1-4)GlcNAc
Summary of the method: (§1)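 Glycan array data were curated from 3228 arrays in the Consortium for Functional Glycomics database and kept only where the protein sequence was available. Glycan names were converted to IUPAC-condensed notation, and columns mapping to the same glycan were averaged. The binding signal is a within-array Z-score, averaged across arrays of the same protein sequence at different concentrations or buffers and across linkers. Negative Z-scores can be read as non-binding.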

[2] = target: Fuc(a1-2)Gal(b1-3)GalNAc(b1-3)Gal(a1-4)Gal(b1-4)Glc
Summary of the method: as §1

[3] = target: Fuc(a1-2)Gal(b1-3)GlcNAc(b1-2)Man(a1-3)[Fuc(a1-2)Gal(b1-3)GlcNAc(b1-2)Man(a1-6)]Man(b1-4)GlcNAc(b1-4)[Fuc(a1-6)]GlcNAc
Summary of the method: as §1

[4] = target: Fuc(a1-2)Gal(b1-4)GlcNAc(b1-6)GalNAc
Summary of the method: as §1

Fuc(a1-2)Gal6S(b1-4)Glc = target: Fuc(a1-2)Gal6S(b1-4)Glc
Summary of the method: as §1

[5] = target: Fuc(a1-2)[Gal(a1-3)]Gal(b1-4)GlcNAc(b1-3)GalNAc
Summary of the method: as §1

[6] = target: Fuc(a1-3)[Gal(b1-4)]GlcNAc6S
Summary of the method: as §1

Fuc(a1-4)GlcNAc = target: Fuc(a1-4)GlcNAc
Summary of the method: as §1

Gal(a1-3)Gal(b1-3)GlcNAc = target: Gal(a1-3)Gal(b1-3)GlcNAc
Summary of the method: as §1

[7] = target: Gal(a1-3)Gal(b1-4)[Fuc(a1-3)]GlcNAc
Summary of the method: as §1

[8] = target: Gal(a1-3)Gal(b1-4)[Fuc(a1-3)]GlcNAc(b1-2)Man(a1-3)[Gal(a1-3)Gal(b1-4)[Fuc(a1-3)]GlcNAc(b1-2)Man(a1-6)]Man(b1-4)GlcNAc(b1-4)GlcNAc
Summary of the method: as §1

[9] = target: Gal(a1-3)[Gal(a1-4)]Gal(b1-4)GlcNAc
Summary of the method: as §1

Gal(a1-4)Gal(b1-4)Glc = target: Gal(a1-4)Gal(b1-4)Glc
Summary of the method: as §1

Gal(b1-3)Gal = target: Gal(b1-3)Gal
Summary of the method: as §1

[10] = target: Gal(b1-3)GalNAc(b1-3)Gal(a1-4)Gal(b1-4)Glc
Summary of the method: as §1

[11] = target: Gal(b1-3)GalNAc(b1-4)[Neu5Ac(a2-3)]Gal(b1-4)Glc
Summary of the method: as §1

[12] = target: Gal(b1-3)GlcNAc(b1-3)GalNAc
Summary of the method: as §1

[13] = target: Gal(b1-3)[Neu5Ac(a2-6)]GalNAc
Summary of the method: as §1

[14] = target: Gal(b1-3)[Neu5Ac(a2-6)]GlcNAc(b1-4)Gal(b1-4)Glc
Summary of the method: as §1

[15] = target: Gal(b1-3)[Neu5Ac(b2-6)]GalNAc
Summary of the method: as §1

[16] = target: Gal(b1-4)GlcNAc(b1-2)Man(a1-3)[Gal(b1-4)GlcNAc(b1-2)Man(a1-6)]Man(b1-4)GlcNAc(b1-4)GlcNAc
Summary of the method: as §1

[17] = target: Gal(b1-4)GlcNAc(b1-2)Man(a1-6)[GlcNAc(b1-2)Man(a1-3)]Man(b1-4)GlcNAc(b1-4)GlcNAc
Summary of the method: as §1

[18] = target: Gal(b1-4)GlcNAc(b1-3)Gal(b1-4)GlcNAc(b1-3)Gal(b1-4)GlcNAc(b1-3)Gal(b1-4)GlcNAc(b1-3)Gal(b1-4)GlcNAc(b1-3)Gal(b1-4)GlcNAc(b1-2)Man(a1-3)[Gal(b1-4)GlcNAc(b1-3)Gal(b1-4)GlcNAc(b1-3)Gal(b1-4)GlcNAc(b1-3)Gal(b1-4)GlcNAc(b1-3)Gal(b1-4)GlcNAc(b1-3)Gal(b1-4)GlcNAc(b1-2)Man(a1-6)]Man(b1-4)GlcNAc(b1-4)GlcNAc
Summary of the method: as §1

[19] = target: Gal(b1-4)GlcNAc(b1-3)[Gal(b1-4)GlcNAc(b1-6)]Gal(b1-4)GlcNAc
Summary of the method: as §1

[20] = target: Gal(b1-4)GlcNAc(b1-6)GalNAc
Summary of the method: as §1

Gal(b1-6)Gal = target: Gal(b1-6)Gal
Summary of the method: as §1

[21] = target: Gal3S(b1-3)[Fuc(a1-4)]GlcNAc
Summary of the method: as §1

Gal3S4S(b1-4)GlcNAc = target: Gal3S4S(b1-4)GlcNAc
Summary of the method: as §1

B1: DCIR1 (Mus musculus), Q9QZ15 (protein)
chain: MASEITYAEVKFKNESNSLHTYSESPAAPREKPIRDLRKPGSPSLLLTSLMLLLLLLAITFLVAFIIYFQKYSQLLEEKKAAKNIMHNELNCTKSVSPMEDKVWSCCPKDWRLFGSHCYLVPTVSSSASWNKSEENCSRMGAHLVVIQSQEEQDFITGILDTHAAYFIGLWDTGHRQWQWVDQTPYEESITFWHNGEPSSGNEKCATIIYRWKTGWGWNDISCSLKQKSVCQMKKINL
glycan array binding signal (z-score) [1]: 0.031 | glycan array binding signal (z-score) [2]: 3.31 | glycan array binding signal (z-score) [3]: 3.05 | glycan array binding signal (z-score) [4]: 3.97 | glycan array binding signal (z-score) (Fuc(a1-2)Gal6S(b1-4)Glc): 1.87 | glycan array binding signal (z-score) [5]: -0.604 | glycan array binding signal (z-score) [6]: 1.43 | glycan array binding signal (z-score) (Fuc(a1-4)GlcNAc): -0.807 | glycan array binding signal (z-score) (Gal(a1-3)Gal(b1-3)GlcNAc): 7.14 | glycan array binding signal (z-score) [7]: -0.171 | glycan array binding signal (z-score) [8]: 2.31 | glycan array binding signal (z-score) [9]: 3.21 | glycan array binding signal (z-score) (Gal(a1-4)Gal(b1-4)Glc): 0.74 | glycan array binding signal (z-score) (Gal(b1-3)Gal): -0.894 | glycan array binding signal (z-score) [10]: 0.592 | glycan array binding signal (z-score) [11]: 2.65 | glycan array binding signal (z-score) [12]: -0.841 | glycan array binding signal (z-score) [13]: -0.767 | glycan array binding signal (z-score) [14]: 3.38 | glycan array binding signal (z-score) [15]: -0.696 | glycan array binding signal (z-score) [16]: -0.217 | glycan array binding signal (z-score) [17]: 0.904 | glycan array binding signal (z-score) [18]: -0.907 | glycan array binding signal (z-score) [19]: -0.693 | glycan array binding signal (z-score) [20]: 1.01 | glycan array binding signal (z-score) (Gal(b1-6)Gal): -0.786 | glycan array binding signal (z-score) [21]: -0.369 | glycan array binding signal (z-score) (Gal3S4S(b1-4)GlcNAc): -0.376
